# From the supplement of paper PMC6522484
# ± gives the standard deviation of the averaged measurements.
# Tests used:
# DLD1 [1] = assay: cell viability (CellTiter-Glo) relative to plate median (fraction of plate median); higher = more viable cells; settings: 5 µM; treatment time 24 h; reporter: 7TFP
# Outline: (§1)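 Two independent replicates were averaged for each reported value. Library compounds were applied at a final 5 µM for 24 h to colorectal cancer cell lines stably expressing lentiviral TCF/Wnt firefly luciferase reporters. Firefly luciferase or CellTiterGlo luminescence from each well was normalised to the plate median.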
# HCT116 = assay: as above; settings: 5 µM; treatment time 24 h; reporter: TCF4/Wnt
# Outline: as §1
# SW480 [2] = assay: as above; settings: 5 µM; treatment time 24 h; reporter: 7TFP
# Outline: as §1
# DLD1 [3] = assay: TCF/Wnt firefly luciferase reporter signal relative to plate median (fraction of plate median); higher = higher Wnt reporter signal; settings: 5 µM; treatment time 24 h; reporter: 7TFP
# Outline: as §1
# SW480 [4] = assay: as above; settings: 5 µM; treatment time 24 h; reporter: 7TFP
# Outline: as §1
smiles,measurement,setting,value
CC(=O)OCC1=C(C(=O)O)N2C(=O)[C@@H](NC(=O)Cc3cccs3)[C@H]2SC1,cell viability,DLD1 [1],1.05 ± 0.021
same,cell viability,HCT116,1.06 ± 0.021
same,cell viability,SW480 [2],1.03 ± 0.028
same,TCF/Wnt firefly luciferase reporter signal,DLD1 [3],0.953 ± 0.016
same,TCF/Wnt firefly luciferase reporter signal,SW480 [4],1 ± 0.028
COc1cccc2c1C(=O)c1c(O)c3c(c(O)c1C2=O)C[C@@](O)(C(=O)CO)C[C@@H]3O[C@H]1C[C@H](N)[C@@H](O)[C@H](C)O1,cell viability,DLD1 [1],1.03 ± 0.028
same,cell viability,HCT116,0.589 ± 0.19
same,cell viability,SW480 [2],1.11 ± 0.13
same,TCF/Wnt firefly luciferase reporter signal,DLD1 [3],1.16 ± 0.014
same,TCF/Wnt firefly luciferase reporter signal,SW480 [4],0.727 ± 0.082
Cc1onc(-c2ccccc2)c1C(=O)N[C@@H]1C(=O)N2[C@@H]1SC(C)(C)[C@@H]2C(=O)O,cell viability,DLD1 [1],0.978 ± 0.032
same,cell viability,HCT116,0.891 ± 0.1
same,cell viability,SW480 [2],0.978 ± 0.0014
same,TCF/Wnt firefly luciferase reporter signal,DLD1 [3],1.21 ± 0.071
same,TCF/Wnt firefly luciferase reporter signal,SW480 [4],1.11 ± 0.028
Nc1nc(=O)c2nc(CNc3ccc(C(=O)N[C@@H](CCC(=O)O)C(=O)O)cc3)cnc2[nH]1,cell viability,DLD1 [1],1.07 ± 0.057
same,cell viability,HCT116,0.977 ± 0.075
same,cell viability,SW480 [2],1.03 ± 0.044
same,TCF/Wnt firefly luciferase reporter signal,DLD1 [3],1.01 ± 0.098
same,TCF/Wnt firefly luciferase reporter signal,SW480 [4],1.05 ± 0.12
c1ccc(CC2=NCCN2)cc1,cell viability,DLD1 [1],0.994 ± 0.066
same,cell viability,HCT116,1.04 ± 0.075
same,cell viability,SW480 [2],0.9775 ± 0.00071
same,TCF/Wnt firefly luciferase reporter signal,DLD1 [3],0.952 ± 0.082
same,TCF/Wnt firefly luciferase reporter signal,SW480 [4],1.01 ± 0.12
COc1ccc2c(c1)OC/C(=C/c1ccc(O)c(O)c1)C2=O,cell viability,DLD1 [1],0.99 ± 0.043
same,cell viability,HCT116,1.01 ± 0.021
same,cell viability,SW480 [2],0.986 ± 0.035
same,TCF/Wnt firefly luciferase reporter signal,DLD1 [3],0.944 ± 0.033
same,TCF/Wnt firefly luciferase reporter signal,SW480 [4],1.09 ± 0.078
COc1ccc(Cl)cc1C(=O)NCCc1ccc(S(=O)(=O)NC(=O)NC2CCCCC2)cc1,cell viability,DLD1 [1],1.005 ± 0.0071
same,cell viability,HCT116,0.962 ± 0.082
same,cell viability,SW480 [2],0.976 ± 0.049
same,TCF/Wnt firefly luciferase reporter signal,DLD1 [3],1.12 ± 0.13
same,TCF/Wnt firefly luciferase reporter signal,SW480 [4],1.14 ± 0.05
C[C@]1(OC(=O)/C=C/c2ccccc2)C[C@@H](O)[C@]2(O)C=CO[C@@H](O[C@@H]3O[C@H](CO)[C@@H](O)[C@H](O)[C@H]3O)[C@@H]21,cell viability,DLD1 [1],1.035 ± 0.0071
same,cell viability,HCT116,1.02 ± 0.11
same,cell viability,SW480 [2],1.06 ± 0.05
same,TCF/Wnt firefly luciferase reporter signal,DLD1 [3],1.12 ± 0.028
same,TCF/Wnt firefly luciferase reporter signal,SW480 [4],1.03 ± 0.05
COc1cc2c(=O)c(-c3ccc4c(c3)OCO4)coc2c(OC)c1OC,cell viability,DLD1 [1],1.05 ± 0.05
same,cell viability,HCT116,1.01 ± 0.073
same,cell viability,SW480 [2],1 ± 0.011
same,TCF/Wnt firefly luciferase reporter signal,DLD1 [3],0.94 ± 0.05
same,TCF/Wnt firefly luciferase reporter signal,SW480 [4],0.922 ± 0.026
CC12CCC3c4ccc(OCc5ccccc5)cc4CCC3C1C[C@@H](O)[C@@H]2O (stereo not given in full),cell viability,DLD1 [1],1.08 ± 0.085
same,cell viability,HCT116,0.992 ± 0.026
same,cell viability,SW480 [2],1.01
same,TCF/Wnt firefly luciferase reporter signal,DLD1 [3],0.95 ± 0.14
same,TCF/Wnt firefly luciferase reporter signal,SW480 [4],0.993 ± 0.025
O=C(Oc1ccccc1C(=O)O)c1ccccc1O,cell viability,DLD1 [1],1.02 ± 0.014
same,cell viability,HCT116,0.961 ± 0.054
same,cell viability,SW480 [2],1.03 ± 0.014
same,TCF/Wnt firefly luciferase reporter signal,DLD1 [3],1.06 ± 0.14
same,TCF/Wnt firefly luciferase reporter signal,SW480 [4],1.02 ± 0.18
CN(C/C=C/C#CC(C)(C)C)Cc1cccc2ccccc12,cell viability,DLD1 [1],1.04 ± 0.18
same,cell viability,HCT116,1.04 ± 0.014
same,cell viability,SW480 [2],1.03 ± 0.035
same,TCF/Wnt firefly luciferase reporter signal,DLD1 [3],1.21 ± 0.042
same,TCF/Wnt firefly luciferase reporter signal,SW480 [4],1.07 ± 0.2
COc1cc2occ(-c3ccc(O)cc3)c(=O)c2cc1O [Kakkatin],cell viability,DLD1 [1],1.04 ± 0.028
same,cell viability,HCT116,1.06 ± 0.14
same,cell viability,SW480 [2],1.01 ± 0.044
same,TCF/Wnt firefly luciferase reporter signal,DLD1 [3],1.22 ± 0.028
same,TCF/Wnt firefly luciferase reporter signal,SW480 [4],1.09 ± 0.064
O=C(CCCN1CCN(c2ccccn2)CC1)c1ccc(F)cc1,cell viability,DLD1 [1],1.03 ± 0.028
same,cell viability,HCT116,0.963 ± 0.12
same,cell viability,SW480 [2],0.994 ± 0.023
same,TCF/Wnt firefly luciferase reporter signal,DLD1 [3],0.985 ± 0.064
same,TCF/Wnt firefly luciferase reporter signal,SW480 [4],1.01 ± 0.028
COc1ccc2c(c1OC)OC[C@@H](c1ccc(OC)c(OC)c1OC)C2,cell viability,DLD1 [1],1.01 ± 0.069
same,cell viability,HCT116,1.1 ± 0.099
same,cell viability,SW480 [2],1.06 ± 0.035
same,TCF/Wnt firefly luciferase reporter signal,DLD1 [3],1.04 ± 0.09
same,TCF/Wnt firefly luciferase reporter signal,SW480 [4],0.961 ± 0.055
CC(C)C[C@@H]1NC(=O)[C@H](CCCN)NC(=O)[C@H](C(C)C)NC(=O)[C@H](Cc2ccc(O)cc2)N[C@@H](CCC(=O)O)C(=O)N[C@@H](CC(N)=O)C(=O)[C@@H](Cc2ccccc2)NC(=O)[C@H](Cc2ccccc2)NC(=O)[C@@H]2CCCN2C(=O)[C@@H](Cc2ccccc2)NC1=O,cell viability,DLD1 [1],0.894 ± 0.091
same,cell viability,HCT116,0.71 ± 0.072
same,cell viability,SW480 [2],0.486 ± 0.082
same,TCF/Wnt firefly luciferase reporter signal,DLD1 [3],0.685 ± 0.041
same,TCF/Wnt firefly luciferase reporter signal,SW480 [4],0.469 ± 0.1
S=P(N1CC1)(N1CC1)N1CC1,cell viability,DLD1 [1],0.975 ± 0.036
same,cell viability,HCT116,0.928 ± 0.017
same,cell viability,SW480 [2],1.01 ± 0.03
same,TCF/Wnt firefly luciferase reporter signal,DLD1 [3],0.975 ± 0.03
same,TCF/Wnt firefly luciferase reporter signal,SW480 [4],0.93 ± 0.021
O=C(O)c1cc(O)c2c(c1)[C@H]([C@H]1c3cc(C(=O)O)cc(O)c3C(=O)c3c(O[C@@H]4O[C@H](CO)[C@@H](O)[C@H](O)[C@H]4O)cccc31)c1cccc(O[C@@H]3O[C@H](CO)[C@@H](O)[C@H](O)[C@H]3O)c1C2=O,cell viability,DLD1 [1],0.943 ± 0.028
same,cell viability,HCT116,0.967 ± 0.12
same,cell viability,SW480 [2],1.01 ± 0.018
same,TCF/Wnt firefly luciferase reporter signal,DLD1 [3],1.08 ± 0.19
same,TCF/Wnt firefly luciferase reporter signal,SW480 [4],1.01 ± 0.071
O=C(O)CCc1nc(-c2ccccc2)c(-c2ccccc2)o1,cell viability,DLD1 [1],0.846 ± 0.15
same,cell viability,HCT116,0.999 ± 0.13
same,cell viability,SW480 [2],0.963 ± 0.02
same,TCF/Wnt firefly luciferase reporter signal,DLD1 [3],0.915 ± 0.03
same,TCF/Wnt firefly luciferase reporter signal,SW480 [4],0.952 ± 0.032
CC(=O)O[C@@H]1CC[C@@]2(C)C(C[C@@H](OC(C)=O)[C@@]3(C)C4=CC(=O)O[C@@H](c5ccoc5)[C@]4(C)CCC23)C1(C)C (stereo partly drawn) [3alpha-ACETOXYDIHYDRODEOXYGEDUNIN],cell viability,DLD1 [1],1 ± 0.021
same,cell viability,HCT116,1.04 ± 0.11
same,cell viability,SW480 [2],0.956 ± 0.026
same,TCF/Wnt firefly luciferase reporter signal,DLD1 [3],1.25 ± 0.22
same,TCF/Wnt firefly luciferase reporter signal,SW480 [4],1.11 ± 0.028
O=C(/C=C/c1ccccc1)c1ccc(O)cc1,cell viability,DLD1 [1],0.834 ± 0.11
same,cell viability,HCT116,0.906 ± 0.047
same,cell viability,SW480 [2],0.898 ± 0.013
same,TCF/Wnt firefly luciferase reporter signal,DLD1 [3],0.88 ± 0.1
same,TCF/Wnt firefly luciferase reporter signal,SW480 [4],0.976 ± 0.2
Cc1cc(N)c2ccccc2[n+]1CCCCCCCCCC[n+]1c(C)cc(N)c2ccccc21,cell viability,DLD1 [1],0.995 ± 0.092
same,cell viability,HCT116,0.907 ± 0.042
same,cell viability,SW480 [2],0.989 ± 0.087
same,TCF/Wnt firefly luciferase reporter signal,DLD1 [3],0.751 ± 0.18
same,TCF/Wnt firefly luciferase reporter signal,SW480 [4],0.793 ± 0.11
CCOC(=O)[C@@](C)(N)Cc1ccc(O)c(O)c1,cell viability,DLD1 [1],1 ± 0.025
same,cell viability,HCT116,0.93 ± 0.098
same,cell viability,SW480 [2],0.979 ± 0.044
same,TCF/Wnt firefly luciferase reporter signal,DLD1 [3],1.1 ± 0.12
same,TCF/Wnt firefly luciferase reporter signal,SW480 [4],1.07 ± 0.064
NS(=O)(=O)c1cc(C2(O)NC(=O)c3ccccc32)ccc1Cl (stereo not given),cell viability,DLD1 [1],1.02 ± 0.067
same,cell viability,HCT116,1.02 ± 0.036
same,cell viability,SW480 [2],0.986 ± 0.1
same,TCF/Wnt firefly luciferase reporter signal,DLD1 [3],0.958 ± 0.13
same,TCF/Wnt firefly luciferase reporter signal,SW480 [4],0.981 ± 0.025
COc1c(OC)c2occc2c2oc(=O)ccc12,cell viability,DLD1 [1],1.004 ± 0.0085
same,cell viability,HCT116,0.829 ± 0.16
same,cell viability,SW480 [2],1.02 ± 0.077
same,TCF/Wnt firefly luciferase reporter signal,DLD1 [3],0.802 ± 0.21
same,TCF/Wnt firefly luciferase reporter signal,SW480 [4],0.948 ± 0.011
CC(=O)OC(C)C[N+](C)(C)C (stereo not given),cell viability,DLD1 [1],0.968 ± 0.1
same,cell viability,HCT116,1.03 ± 0.08
same,cell viability,SW480 [2],0.997 ± 0.019
same,TCF/Wnt firefly luciferase reporter signal,DLD1 [3],1.01 ± 0.071
same,TCF/Wnt firefly luciferase reporter signal,SW480 [4],1.01 ± 0.021
C[C@H](CCC(=O)O)[C@H]1CC[C@H]2[C@@H]3[C@@H](O)C[C@@H]4C[C@H](O)CC[C@]4(C)[C@H]3CC[C@]12C,cell viability,DLD1 [1],0.966 ± 0.029
same,cell viability,HCT116,1.01 ± 0.025
same,cell viability,SW480 [2],0.958 ± 0.028
same,TCF/Wnt firefly luciferase reporter signal,DLD1 [3],0.89 ± 0.061
same,TCF/Wnt firefly luciferase reporter signal,SW480 [4],1.02 ± 0.09
CC(=O)Oc1ccc2c(c1C(C)C)CCC1C(C)(C)CCC[C@]21C (stereo not given in full),cell viability,DLD1 [1],1.18 ± 0.22
same,cell viability,HCT116,1.15 ± 0.071
same,cell viability,SW480 [2],1.05 ± 0.05
same,TCF/Wnt firefly luciferase reporter signal,DLD1 [3],0.98 ± 0.11
same,TCF/Wnt firefly luciferase reporter signal,SW480 [4],0.962 ± 0.047
CC(=O)O[C@H]1CC[C@]2(C)[C@H]3C(=O)C=C4[C@@H]5[C@@H](C)[C@H](C)CC[C@]5(C(=O)O)CC[C@@]4(C)[C@]3(C)CC[C@H]2C1(C)C,cell viability,DLD1 [1],1.005 ± 0.0071
same,cell viability,HCT116,1.05
same,cell viability,SW480 [2],0.993 ± 0.011
same,TCF/Wnt firefly luciferase reporter signal,DLD1 [3],1 ± 0.16
same,TCF/Wnt firefly luciferase reporter signal,SW480 [4],1.09 ± 0.028
